# Data taken from PubChem BioAssay (Tox21).
# Results filed as inconclusive are left out. A call without a number means that no potency is given here. Active and inactive are the calls of the source. Unless noted, calls come from the whole dose curve; as a rule, active = well fitted curve in the direction sought with a large enough effect in the repeat runs; inconclusive = weak or mixed curves; inactive = no such curve, though single readings can be large; an effect the other way counts as inactive or inconclusive.
# Key:
# [1] = qHTS assay to identify small molecule antagonists of the sonic hedgehog signaling (Shh) pathway (AID 1259369; calls by dose curve; note: nearly all actives have a fitted effect of over 45% in size)
# How it was run: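 NIH/3T3-derived 3T3Gli1-Luc cells with stably integrated Gli1-Luc reporter were preincubated 4hr at 37 C, then given compounds in DMSO plus Shh conditioned medium and incubated 24hr. Firefly luciferase luminescence read after 30min reagent at room temperature.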
# [2] = qHTS assay to identify small molecule agonists of the androgen receptor (AR) signaling pathway in the presence of an antagonist - cell viability counter screen (AID 1259379); note: nearly all actives have a fitted effect of over 25% in size; note: potency is the fitted concentration of half-maximal effect
# How it was run: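 MDA-kb2 human breast carcinoma cells (stable MMTV-luciferase, AR/GR responsive) were seeded 3,000 cells/well, pre-incubated 5 hr at 37C without CO2, then given 3.0uM nilutamide and compounds at 15 concentrations for 16 hr. Viability was read by CellTiter-Fluor fluorescence.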
# [3] = qHTS assay to identify small molecule agonists of the estrogen receptor beta (ER-beta) signaling pathway - cell viability counter screen (AID 1259380); note: nearly all actives have a fitted effect of over 30% in size; note: potency is the fitted concentration of half-maximal effect
# How it was run: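 ER-beta-UAS-bla HEK293T cells in medium with 2% charcoal-stripped FBS were preincubated 6 hr at 37C, dosed with compound in DMSO for 16 hr, then after the bla read, CellTiter-Glo was added for 30 min at room temperature; luminescence recorded.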
# [4] = molecular target: Estrogen receptor (Homo sapiens) (UniProt P03372); experiment: qHTS assay to identify small molecule agonists of the estrogen receptor alpha (ER-alpha) signaling pathway in the presence of an antagonist (AID 1259383; calls by dose curve; note: top concentration of the series differs between compounds; nearly all actives have a fitted effect of over 15% in size)
# Estrogen receptor (Homo sapiens), sequence (P03372 whole entry, looked up): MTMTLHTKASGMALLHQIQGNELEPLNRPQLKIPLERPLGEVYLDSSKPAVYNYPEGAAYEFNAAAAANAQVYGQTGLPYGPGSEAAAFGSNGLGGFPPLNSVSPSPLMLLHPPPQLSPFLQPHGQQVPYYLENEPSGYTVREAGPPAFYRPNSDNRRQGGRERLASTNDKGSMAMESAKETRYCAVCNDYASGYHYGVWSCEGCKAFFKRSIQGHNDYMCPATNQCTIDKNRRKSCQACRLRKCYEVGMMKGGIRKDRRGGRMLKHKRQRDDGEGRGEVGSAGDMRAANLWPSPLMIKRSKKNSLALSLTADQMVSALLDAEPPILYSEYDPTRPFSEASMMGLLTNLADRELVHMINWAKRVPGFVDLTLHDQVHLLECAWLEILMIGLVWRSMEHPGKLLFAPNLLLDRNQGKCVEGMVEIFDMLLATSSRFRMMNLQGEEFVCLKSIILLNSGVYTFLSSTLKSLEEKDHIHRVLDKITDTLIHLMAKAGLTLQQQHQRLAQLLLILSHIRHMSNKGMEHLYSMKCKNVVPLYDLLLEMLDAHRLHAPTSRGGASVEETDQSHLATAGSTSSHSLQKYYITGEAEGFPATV
# How it was run: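 VM7Luc4E2 cells (endogenous full-length ER-alpha, 4×ERE-luciferase) were precultured 5 days in phenol red-free medium with 10% charcoal-stripped FBS, given 10.0nM ICI-182,780 (final), then treated with compounds at 15 concentrations for 22hr at 37C; luminescence read with ONE-Glo.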
# [5] = molecular target: Progesterone receptor (Homo sapiens) (UniProt P06401); experiment: qHTS assay to identify small molecule agonists of the progesterone receptor (PR) signaling pathway (AID 1346784; calls by dose curve; note: nearly all actives have a fitted effect of over 30% in size)
# Progesterone receptor (Homo sapiens), sequence (P06401 whole entry, looked up): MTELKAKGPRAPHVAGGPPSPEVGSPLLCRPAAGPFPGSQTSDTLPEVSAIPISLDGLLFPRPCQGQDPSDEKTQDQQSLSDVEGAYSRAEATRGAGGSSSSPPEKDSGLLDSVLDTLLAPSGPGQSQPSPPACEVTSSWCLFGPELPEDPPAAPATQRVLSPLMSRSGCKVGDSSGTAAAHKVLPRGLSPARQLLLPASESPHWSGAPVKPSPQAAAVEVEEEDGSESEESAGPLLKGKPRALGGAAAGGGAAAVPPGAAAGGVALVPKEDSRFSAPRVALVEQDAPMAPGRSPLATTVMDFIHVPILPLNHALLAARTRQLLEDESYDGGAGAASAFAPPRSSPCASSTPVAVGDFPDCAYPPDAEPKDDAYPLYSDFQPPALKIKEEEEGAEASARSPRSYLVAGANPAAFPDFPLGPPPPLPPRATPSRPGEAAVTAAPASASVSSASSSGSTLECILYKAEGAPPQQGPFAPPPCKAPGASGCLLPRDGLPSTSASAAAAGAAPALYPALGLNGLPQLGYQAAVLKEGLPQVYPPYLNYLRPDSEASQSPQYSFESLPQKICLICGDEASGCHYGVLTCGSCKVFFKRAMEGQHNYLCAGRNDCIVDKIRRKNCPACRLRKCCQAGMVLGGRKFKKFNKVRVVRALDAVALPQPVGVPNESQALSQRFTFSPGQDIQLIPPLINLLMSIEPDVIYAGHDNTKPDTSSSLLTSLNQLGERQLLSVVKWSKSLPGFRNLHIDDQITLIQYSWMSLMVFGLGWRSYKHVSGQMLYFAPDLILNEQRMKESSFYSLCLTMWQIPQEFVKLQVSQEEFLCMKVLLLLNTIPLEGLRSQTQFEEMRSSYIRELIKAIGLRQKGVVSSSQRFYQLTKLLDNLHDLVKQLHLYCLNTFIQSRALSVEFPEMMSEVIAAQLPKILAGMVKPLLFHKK
# How it was run: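 PR-UAS-bla HEK 293T cells (beta-lactamase reporter under UAS) in 2% charcoal-stripped FBS, dosed with 23 nL compound after 6 hr, incubated 16hr at 37C. LiveBLAzer B/G FRET substrate added, fluorescence read after 2 hours.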
# [6] = qHTS assay to identify small molecule antagonists of the progesterone receptor (PR) signaling pathway - cell viability counter screen (AID 1346798); note: nearly all actives have a fitted effect of over 50% in size; note: potency is the fitted concentration of half-maximal effect
# How it was run: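 PR-UAS-bla HEK293T cells, 3,000/well in 2% charcoal-stripped FBS medium, dosed with compounds plus R5020 agonist and incubated 16 h at 37C. Viability then measured in the same wells by CellTiter-Glo luminescence after 30 min at RT.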
# [7] = qHTS assay to identify small molecule agonists of the progesterone receptor (PR) signaling pathway - cell viability counter screen (AID 1346799; calls by dose curve; note: nearly all actives have a fitted effect of over 45% in size)
# How it was run: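 Counter screen in the PR-UAS-bla HEK293T wells (2% charcoal-stripped FBS, 16 h compound exposure at 37 C) after the bla read. CellTiter-Glo added, 30 min at room temperature, luminescence read as cell viability.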
# [8] = qHTS assay to identify small molecule antagonists of the TGF-beta/Smad signaling pathway - cell viability counter screen (AID 1346824); note: nearly all actives have a fitted effect of over 50% in size; note: potency is the fitted concentration of half-maximal effect
# How it was run: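 SBE-bla HEK 293T cells, incubated overnight, then compound plus 0.25 ng/mL TGF-beta1 (stock added) for 5 hr at 37 C. Viability was read in the same wells by CellTiter-Glo luminescence after 30 min at room temperature.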
# [9] = qHTS assay to identify small molecule agonists of the TGF-beta/Smad signaling pathway - cell viability counter screen (AID 1346829); note: top concentration of the series differs between compounds; nearly all actives have a fitted effect of over 45% in size
# How it was run: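 After overnight seating at 37 C and 5% CO2, reporter cells got compounds for 5 hr and FRET substrate for 2 hr; cell viability then came from CellTiter-Glo luminescence.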
# [10] = qHTS assay to identify small molecule agonists of the TGF-beta/Smad signaling pathway (AID 1346859; active = well fitted activation curve with a large enough effect in the signal ratio in the repeat runs, not every such curve was filed as active; the % refers to the signal ratio; note: series mostly up to about 77 µM)
# How it was run: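 SBE-bla HEK293T cells plated overnight, then compound exposure for 5 h at 37 C. Beta-lactamase reporter read with LiveBLAzer B/G FRET substrate after 2 h at room temperature, fluorescence at 405 nm excitation, 460/530 nm emission.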
# [11] = molecular target: Thyrotropin-releasing hormone receptor (Homo sapiens) (UniProt P34981); experiment: qHTS assay to identify small molecule antagonists of the thyrotropin-releasing hormone receptor (TRHR) signaling pathway (AID 1346877; active = well fitted inhibition curve with a large enough effect in the repeat runs, not every such curve was filed as active; note: series mostly up to about 51 µM)
# Thyrotropin-releasing hormone receptor (Homo sapiens), sequence (P34981 whole entry, looked up): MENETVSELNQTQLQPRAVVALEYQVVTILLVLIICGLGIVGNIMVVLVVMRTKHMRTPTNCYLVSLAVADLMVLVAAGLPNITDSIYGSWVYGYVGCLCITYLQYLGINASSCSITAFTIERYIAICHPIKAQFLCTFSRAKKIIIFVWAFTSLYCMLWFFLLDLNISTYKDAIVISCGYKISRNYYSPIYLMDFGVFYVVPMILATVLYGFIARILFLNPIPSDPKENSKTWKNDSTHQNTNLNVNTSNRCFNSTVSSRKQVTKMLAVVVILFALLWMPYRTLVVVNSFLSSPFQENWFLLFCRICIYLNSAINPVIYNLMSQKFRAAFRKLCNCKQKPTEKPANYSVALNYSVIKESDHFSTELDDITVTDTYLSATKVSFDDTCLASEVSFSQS
# How it was run: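 TRHR-expressing HEK293 cells were seeded, cultured 18 h at 37 °C, then loaded with calcium dye for 2 h. Compounds were pre-incubated 5 min at room temperature before 1 nM TRH (final) was added, and kinetic fluorescence was recorded for 3 min.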
# [12] = molecular target: Thyrotropin-releasing hormone receptor (Homo sapiens) (UniProt P34981); experiment: qHTS assay to identify small molecule agonists of the thyrotropin-releasing hormone receptor (TRHR) signaling pathway (AID 1346891; calls by dose curve; note: series mostly up to about 58 µM)
# How it was run: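 HEK293 cells expressing TRHR plated 18 h at 37 C/5% CO2, calcium dye-loaded 2 h at 37 C, then compound added (agonist mode); kinetic calcium fluorescence read 3 min at 1 s intervals; 15 concentrations in triplicate.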
# [13] = qHTS assay to identify small molecule antagonists of the estrogen receptor beta (ER-beta) signaling pathway - cell viability counter screen (AID 1259382); note: series mostly up to about 92 µM; nearly all actives have a fitted effect of over 55% in size
# How it was run: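 ER-beta-UAS-bla HEK293T cells (2,000/well, 2% charcoal-stripped FBS) were pre-incubated 6 hr at 37C, then given compound plus 1nM final 17-beta-estradiol for 16 hr. Viability was read in the same wells by CellTiter-Glo luminescence after 30 min at room temperature.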
# [14] = qHTS assay to identify small molecule agonists or antagonists of the thyroid stimulating hormone receptor (TSHR) signaling pathway - wild type cell line counter screen (AID 1259384; calls by dose curve)
# How it was run: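 Wild-type Hek293 cells, 800/well, 18 h at 37C, then compound with Ro20-1724 for 30 min RT. cAMP by HTRF (cAMP-d2/anti-cAMP cryptate), 1 h RT, fluorescence read. 15 concentrations, triplicates.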
# [15] = molecular target: Thyrotropin receptor (Homo sapiens) (UniProt P16473); experiment: qHTS assay to identify small molecule antagonists of the thyroid stimulating hormone receptor (TSHR) signaling pathway (AID 1259385; calls by dose curve; note: nearly all actives have a fitted effect of over 20% in size)
# Thyrotropin receptor (Homo sapiens), sequence (P16473 whole entry, looked up): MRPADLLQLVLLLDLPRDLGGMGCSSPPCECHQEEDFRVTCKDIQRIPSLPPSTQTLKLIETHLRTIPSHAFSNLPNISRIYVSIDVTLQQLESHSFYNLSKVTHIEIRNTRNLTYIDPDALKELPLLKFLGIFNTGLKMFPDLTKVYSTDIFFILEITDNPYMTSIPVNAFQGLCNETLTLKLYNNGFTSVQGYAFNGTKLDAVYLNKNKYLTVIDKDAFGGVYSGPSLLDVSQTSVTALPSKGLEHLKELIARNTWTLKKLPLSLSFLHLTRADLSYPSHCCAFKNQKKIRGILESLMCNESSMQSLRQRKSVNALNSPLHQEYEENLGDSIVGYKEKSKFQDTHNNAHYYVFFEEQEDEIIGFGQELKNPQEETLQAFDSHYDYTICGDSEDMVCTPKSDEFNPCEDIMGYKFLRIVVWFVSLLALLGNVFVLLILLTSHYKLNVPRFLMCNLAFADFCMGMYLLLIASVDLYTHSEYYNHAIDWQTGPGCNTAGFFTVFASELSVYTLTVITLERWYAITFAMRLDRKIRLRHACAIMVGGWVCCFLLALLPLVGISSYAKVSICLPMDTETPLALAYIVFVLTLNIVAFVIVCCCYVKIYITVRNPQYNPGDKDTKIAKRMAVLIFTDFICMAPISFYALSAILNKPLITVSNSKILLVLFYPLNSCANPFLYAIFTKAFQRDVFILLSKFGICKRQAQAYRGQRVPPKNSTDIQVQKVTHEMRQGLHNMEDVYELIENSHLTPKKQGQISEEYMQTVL
# How it was run: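 TSHR-HEK293 cells (800/well) plated 18 h, then compounds with Ro20-1724 and TSH at 1.5 ng/mL final, 30 min at room temperature. cAMP quantified by HTRF (cAMP-d2/anti-cAMP-cryptate, 1 h); 15 concentrations in triplicate.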
# [16] = molecular target: Progesterone receptor (Homo sapiens) (UniProt P06401); experiment: qHTS assay to identify small molecule antagonists of the progesterone receptor (PR) signaling pathway (AID 1346795; active = well fitted inhibition curve with a large enough effect in the signal ratio in the repeat runs, not every such curve was filed as active; the % refers to the signal ratio; note: potency is the fitted concentration of half-maximal effect)
# How it was run: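 PR-UAS-bla HEK293T cells with beta-lactamase reporter under UAS control, in 2% charcoal-stripped FBS, treated with compounds plus 1 nM promegestone (R5020, final) for 16 hr at 37C. Read-out: FRET beta-lactamase substrate fluorescence after 2 hr at room temperature.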
# [17] = molecular target: Estrogen receptor beta (Homo sapiens) (UniProt Q92731); experiment: qHTS assay to identify small molecule agonists of the estrogen receptor beta (ER-beta) signaling pathway (AID 1259377; active = well fitted activation curve with a large enough effect in the signal ratio in the repeat runs, not every such curve was filed as active; the % refers to the signal ratio)
# Estrogen receptor beta (Homo sapiens), sequence (Q92731 whole entry, looked up): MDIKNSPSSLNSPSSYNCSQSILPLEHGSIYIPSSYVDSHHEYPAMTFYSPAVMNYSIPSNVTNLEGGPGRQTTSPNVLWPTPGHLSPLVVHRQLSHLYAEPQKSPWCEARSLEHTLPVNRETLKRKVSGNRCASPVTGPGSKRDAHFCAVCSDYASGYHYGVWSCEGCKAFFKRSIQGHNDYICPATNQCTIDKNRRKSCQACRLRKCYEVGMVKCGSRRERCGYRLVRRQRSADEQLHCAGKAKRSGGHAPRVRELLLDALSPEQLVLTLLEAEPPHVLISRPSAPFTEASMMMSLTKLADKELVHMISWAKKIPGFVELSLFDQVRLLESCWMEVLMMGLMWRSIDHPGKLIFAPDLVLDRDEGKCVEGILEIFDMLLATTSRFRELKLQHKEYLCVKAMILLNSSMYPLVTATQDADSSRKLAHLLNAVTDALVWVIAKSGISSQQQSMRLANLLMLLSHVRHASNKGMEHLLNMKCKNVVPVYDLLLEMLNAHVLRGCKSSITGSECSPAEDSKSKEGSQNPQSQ
# How it was run: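 ER-beta-UAS-bla HEK293T cells in medium with 2% charcoal-stripped FBS were exposed to compounds for 16 h at 37C. Beta-lactamase reporter activity was read as fluorescence after 2 h with LiveBLAzer B/G FRET substrate at room temperature.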
# [18] = molecular target: Estrogen receptor beta (Homo sapiens) (UniProt Q92731); experiment: qHTS assay to identify small molecule antagonists of the estrogen receptor beta (ER-beta) signaling pathway (AID 1259378; active = well fitted inhibition curve with a large enough effect in the signal ratio in the repeat runs, not every such curve was filed as active; the % refers to the signal ratio; note: potency is the fitted concentration of half-maximal effect)
# How it was run: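 ER-beta-UAS-bla HEK293T cells in 2% charcoal-stripped FBS medium treated with compound plus 1nM final 17-beta-estradiol for 16 hr at 37C. Beta-lactamase reporter read by FRET substrate fluorescence after 2 hours at room temperature.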
# [19] = qHTS assay to identify small molecule agonists of the estrogen receptor alpha (ER-alpha) signaling pathway in the presence of an antagonist - cell viability counter screen (AID 1259386);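 note: series mostly up to about 92 µM; cells exposed to compounds for 22 h at 37 °C before the viability read; nearly all actives have a fitted effect of over 30% in size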
# How it was run: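 VM7Luc4E2 cells (endogenous full-length ER-alpha, 4×ERE-luciferase) were held 5 days in phenol red-free medium with 10% charcoal-stripped FBS, plated, then given 10.0nM ICI-182,780 and compounds at 15 concentrations for 22hr at 37C; viability read by CellTiter-Fluor fluorescence.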
# [20] = molecular target: Androgen receptor (Homo sapiens) (UniProt P10275); experiment: qHTS assay to identify small molecule agonists of the androgen receptor (AR) signaling pathway in the presence of an antagonist (AID 1259381; calls by dose curve; note: nearly all actives have a fitted effect of over 15% in size)
# Androgen receptor (Homo sapiens), sequence (P10275 whole entry, looked up): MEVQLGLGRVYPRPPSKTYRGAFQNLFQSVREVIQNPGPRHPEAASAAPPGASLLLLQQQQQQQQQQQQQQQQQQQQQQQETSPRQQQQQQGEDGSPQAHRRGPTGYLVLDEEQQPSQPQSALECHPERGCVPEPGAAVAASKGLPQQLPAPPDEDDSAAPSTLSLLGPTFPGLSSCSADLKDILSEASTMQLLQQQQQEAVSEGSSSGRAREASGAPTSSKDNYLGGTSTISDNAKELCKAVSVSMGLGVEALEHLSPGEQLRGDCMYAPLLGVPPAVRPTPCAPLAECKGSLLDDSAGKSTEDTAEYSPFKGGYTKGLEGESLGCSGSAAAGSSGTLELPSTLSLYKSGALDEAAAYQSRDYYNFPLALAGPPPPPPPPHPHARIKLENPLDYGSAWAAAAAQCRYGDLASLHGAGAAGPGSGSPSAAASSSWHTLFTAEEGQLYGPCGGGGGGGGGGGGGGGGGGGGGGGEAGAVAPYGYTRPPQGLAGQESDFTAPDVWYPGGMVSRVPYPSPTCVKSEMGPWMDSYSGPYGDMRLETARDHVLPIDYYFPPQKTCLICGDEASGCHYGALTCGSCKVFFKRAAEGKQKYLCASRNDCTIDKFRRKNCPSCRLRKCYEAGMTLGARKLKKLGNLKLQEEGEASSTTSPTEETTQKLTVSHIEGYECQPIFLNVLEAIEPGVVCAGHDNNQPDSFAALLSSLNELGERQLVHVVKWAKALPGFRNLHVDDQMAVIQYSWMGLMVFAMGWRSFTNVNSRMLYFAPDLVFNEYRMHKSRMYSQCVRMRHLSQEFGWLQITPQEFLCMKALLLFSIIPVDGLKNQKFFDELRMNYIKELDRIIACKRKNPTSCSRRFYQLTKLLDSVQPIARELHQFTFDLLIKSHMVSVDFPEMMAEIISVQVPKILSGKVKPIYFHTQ
# How it was run: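 MDA-kb2 human breast carcinoma cells carrying an MMTV-luciferase reporter (AR- and GR-responsive) were treated with compounds at 15 concentrations plus 3.0uM final nilutamide for 16hr at 37C without CO2; luminescence was read after ONE-Glo addition.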
Compound,Potency [1],Potency [2],Potency [3],Potency [4],Potency [5],Potency [6],Potency [7],Potency [8],outcome [9],outcome [10],outcome [11],outcome [12],Potency [13],Potency [14],Potency [15],Potency [16],outcome [17],Potency [18],Potency [19],Potency [20]
[Cl][Sn]([Cl])([Cl])[Cl],inactive,inactive,inactive,inactive,inactive,inactive,inactive,inactive,inactive,inactive,inactive,inactive,–,–,–,–,–,–,–,–
COC(=O)c1ccccc1S(=O)(=O)NC(=O)Nc1nc(C)cc(C)n1,inactive,inactive,inactive,–,inactive,inactive,inactive,–,inactive,inactive,inactive,inactive,inactive,inactive,inactive,inactive,–,–,–,–
Nc1cnn(-c2ccccc2)c(=O)c1Cl,–,inactive,inactive,inactive,inactive,inactive,inactive,inactive,inactive,inactive,inactive,inactive,inactive,inactive,inactive,inactive,inactive,inactive,inactive,–
O=C(Oc1ccc(Br)cc1)N1CCN2CCC1CC2,inactive,inactive,–,inactive,inactive,–,inactive,inactive,inactive,–,inactive,inactive,inactive,inactive,inactive,inactive,–,–,inactive,–
COCC(=O)N(c1c(C)cccc1C)N1CCOC1=O,inactive,inactive,inactive,–,inactive,inactive,inactive,inactive,inactive,–,inactive,inactive,inactive,–,–,inactive,–,–,inactive,–
COc1ccc(C(=O)N2CCCC2=O)cc1,inactive,inactive,inactive,–,inactive,inactive,inactive,inactive,inactive,–,inactive,inactive,–,inactive,inactive,inactive,–,–,inactive,–
O=C(CCN1CC1)OCC(CO)(COC(=O)CCN1CC1)COC(=O)CCN1CC1,inactive,inactive,inactive,–,inactive,inactive,inactive,inactive,inactive,inactive,inactive,inactive,inactive,inactive,inactive,inactive,–,–,inactive,–
O=CNC(N1CCN(C(NC=O)C(Cl)(Cl)Cl)CC1)C(Cl)(Cl)Cl (centres undefined),inactive,inactive,–,inactive,inactive,inactive,inactive,inactive,inactive,–,inactive,inactive,inactive,inactive,inactive,inactive,–,–,inactive,inactive
CCSC(=O)N(CC)C1CCCCC1,inactive,inactive,inactive,inactive,inactive,inactive,inactive,inactive,inactive,inactive,inactive,inactive,–,inactive,inactive,inactive,–,–,inactive,–
O=C(NCO)NCO,inactive,inactive,–,inactive,inactive,inactive,inactive,inactive,inactive,inactive,–,–,inactive,inactive,inactive,–,–,–,inactive,–
Fc1cc(Br)ccc1CBr,–,inactive,inactive,inactive,inactive,inactive,inactive,inactive,inactive,inactive,inactive,inactive,inactive,inactive,inactive,inactive,inactive,inactive,inactive,inactive
O=[N+]([O-])c1cccc(O)c1,inactive,inactive,inactive,–,inactive,inactive,inactive,inactive,inactive,inactive,inactive,inactive,inactive,inactive,inactive,inactive,–,–,inactive,–
CCNc1nc(NC(C)C)nc(OC)n1,inactive,inactive,inactive,–,–,inactive,inactive,inactive,inactive,inactive,inactive,inactive,inactive,inactive,inactive,–,–,–,inactive,–
CC(C)[N+](=O)[O-],inactive,inactive,inactive,–,inactive,inactive,inactive,inactive,inactive,inactive,inactive,inactive,inactive,inactive,inactive,inactive,–,–,inactive,–
Cc1nc(N)nc(N)n1,inactive,inactive,inactive,inactive,inactive,inactive,inactive,–,inactive,inactive,inactive,inactive,inactive,inactive,–,inactive,–,–,–,–
CCOP(=S)(OCC)Oc1nc(Cl)n(C(C)C)n1,inactive,inactive,–,inactive,–,inactive,–,inactive,inactive,inactive,inactive,inactive,inactive,inactive,–,–,–,–,inactive,–
CN(C)CCc1ccc(O)cc1,inactive,inactive,–,–,inactive,inactive,inactive,inactive,inactive,inactive,inactive,inactive,inactive,inactive,inactive,inactive,–,–,–,–
ClCC(Cl)Cl,inactive,inactive,inactive,–,inactive,inactive,inactive,inactive,inactive,inactive,–,–,inactive,inactive,inactive,inactive,–,–,inactive,–
N#CC(CCc1ccc(Cl)cc1)(Cn1cncn1)c1ccccc1 (centres undefined),–,48.6 µM (active),68.6 µM (active),inactive,–,30.6 µM (active),–,54.9 µM (active),–,–,–,–,–,inactive,–,–,inactive,30.6 µM (active),–,inactive
CCCCOC(=O)[C@@H](C)Oc1ccc(Oc2ccc(C#N)cc2F)cc1,–,inactive,inactive,inactive,inactive,inactive,inactive,inactive,inactive,–,inactive,inactive,inactive,inactive,–,–,inactive,–,inactive,–
CCCSP(=O)(OCC)Oc1ccc(Br)cc1Cl (centres undefined),–,inactive,inactive,–,inactive,–,–,inactive,inactive,–,inactive,inactive,–,inactive,inactive,11.8 µM (active),inactive,–,inactive,–
CC(C=O)Cc1ccc2c(c1)OCO2 (centres undefined),–,inactive,–,–,inactive,inactive,inactive,inactive,inactive,inactive,–,–,–,inactive,inactive,inactive,inactive,–,–,–
CN1C(=S)CN=C(c2ccccc2)c2cc(Cl)ccc21,–,inactive,inactive,inactive,inactive,–,–,inactive,inactive,inactive,inactive,inactive,inactive,inactive,inactive,–,inactive,–,inactive,–
ClCCOCOCCCl,–,inactive,inactive,–,inactive,inactive,inactive,inactive,inactive,inactive,inactive,inactive,inactive,inactive,inactive,inactive,inactive,inactive,inactive,–
OCCSCSCCO,–,inactive,–,inactive,inactive,inactive,inactive,inactive,inactive,inactive,inactive,inactive,inactive,inactive,inactive,–,inactive,inactive,inactive,–
OC(c1ccccc1)(c1ccccc1)C1CCNCC1,–,inactive,–,–,inactive,inactive,inactive,inactive,inactive,inactive,inactive,inactive,inactive,inactive,inactive,inactive,inactive,–,–,–
O=C(Nc1ccccc1)N(Cc1ccc(Cl)cc1)C1CCCC1,–,68.6 µM (active),–,–,inactive,inactive,–,inactive,inactive,inactive,inactive,inactive,inactive,inactive,inactive,–,inactive,–,–,–
